Measurements published in PubChem BioAssay (NCATS).
Records with an inconclusive call do not appear. Active and inactive are the calls of the source. Calls come from the whole dose curve; as a rule, active = well fitted inhibition curve with a large enough effect; inconclusive = small, poorly fitted or top-dose-only effect; inactive = flat fitted curve, though single readings scatter.

Legend:
Assay in all cases: qHTS profiling for inhibitors of Plasmodium falciparum proliferation (AID 504749); note: nearly all actives have a fitted effect of over 60% in size
Conditions in all cases: P. falciparum in erythrocytes, SYBR Green DNA, 72 h; series mostly up to 28.7 µM
ATS95 = test system: ATS95
Summary of the method: (§1)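 Parasite proliferation within erythrocytes, 72 h exposure. Endpoint: SYBR Green I fluorescence after overnight lysis at room temperature. Controls: 0.29 uM artemisinin, DMSO.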

C2A = test system: C2A
Summary of the method: as §1

CP185 = test system: CP185
Summary of the method: as §1

CP191 = test system: CP191
Summary of the method: as §1

CP192 = test system: CP192
Summary of the method: as §1

CP194 = test system: CP194
Summary of the method: as §1

CP201 = test system: CP201
Summary of the method: as §1

CP203 = test system: CP203
Summary of the method: as §1

CP211 = test system: CP211
Summary of the method: as §1

CP215 = test system: CP215
Summary of the method: as §1

CP217 = test system: CP217
Summary of the method: as §1

CP237 = test system: CP237
Summary of the method: as §1

CP238 = test system: CP238
Summary of the method: as §1

CP250 = test system: CP250
Summary of the method: as §1

CP252 = test system: CP252
Summary of the method: as §1

CP256 = test system: CP256
Summary of the method: as §1

CP260 = test system: CP260
Summary of the method: as §1

CP262 = test system: CP262
Summary of the method: as §1

CP265 = test system: CP265
Summary of the method: as §1

CP247 = test system: CP247
Summary of the method: as §1

Measured: Potency

COc1ccc(O)cc1
inactive: ATS95 | C2A | CP185 | CP191 | CP192 | CP194 | CP201 | CP203 | CP211 | CP215 | CP217 | CP237 | CP238 | CP250 | CP252 | CP256 | CP260 | CP262 | CP265

C[C@@H]1O[C@@H](OC[C@H]2O[C@@H](Oc3c(-c4ccc(O)c(O)c4)oc4cc(O)cc(O)c4c3=O)[C@H](O)[C@@H](O)[C@@H]2O)[C@H](O)[C@H](O)[C@H]1O
inactive: ATS95 | C2A | CP185 | CP191 | CP192 | CP194 | CP201 | CP211 | CP215 | CP217 | CP237 | CP238 | CP247 | CP250 | CP252 | CP256 | CP260 | CP262 | CP265

CC(O)CCCCn1c(=O)c2c(ncn2C)n(C)c1=O (centres undefined)
inactive: ATS95 | C2A | CP185 | CP191 | CP192 | CP194 | CP201 | CP211 | CP215 | CP217 | CP237 | CP238 | CP247 | CP250 | CP252 | CP256 | CP260 | CP262 | CP265

Cc1ccc(S(=O)(=O)NC(=O)NC2CCCCCCC2)cc1
inactive: ATS95 | C2A | CP185 | CP191 | CP192 | CP194 | CP201 | CP211 | CP215 | CP217 | CP237 | CP238 | CP247 | CP250 | CP252 | CP256 | CP260 | CP262 | CP265

CC1CCN(CCCC(=O)c2ccc(F)cc2)CC1
inactive: ATS95 | C2A | CP185 | CP191 | CP192 | CP194 | CP201 | CP203 | CP211 | CP215 | CP217 | CP238 | CP247 | CP250 | CP252 | CP256 | CP260 | CP265

Cc1onc(-c2ccccc2)c1-c1ccc(S(N)(=O)=O)cc1
inactive: ATS95 | C2A | CP185 | CP191 | CP192 | CP194 | CP201 | CP203 | CP211 | CP217 | CP237 | CP238 | CP247 | CP250 | CP252 | CP256 | CP260 | CP262 | CP265

CC[N+](CC)(CC(=O)Nc1c(C)cccc1C)Cc1ccccc1
inactive: ATS95 | C2A | CP185 | CP191 | CP192 | CP194 | CP201 | CP211 | CP215 | CP217 | CP237 | CP238 | CP247 | CP250 | CP252 | CP256 | CP260 | CP265

CN(C/C=C/C#CC(C)(C)C)Cc1cccc2ccccc12
inactive: ATS95 | C2A | CP185 | CP191 | CP192 | CP194 | CP201 | CP203 | CP211 | CP215 | CP217 | CP238 | CP247 | CP250 | CP252 | CP256 | CP260 | CP262 | CP265

O=S1(=O)OC(c2ccc(O)cc2)(c2ccc(O)cc2)c2ccccc21
inactive: ATS95 | C2A | CP185 | CP191 | CP192 | CP194 | CP201 | CP203 | CP211 | CP217 | CP237 | CP238 | CP247 | CP250 | CP252 | CP256 | CP260 | CP262 | CP265

COC(=O)c1ccccc1C(=O)c1ccc(OCCN2CCCCC2)cc1
inactive: ATS95 | C2A | CP185 | CP191 | CP192 | CP194 | CP201 | CP203 | CP211 | CP215 | CP217 | CP238 | CP247 | CP250 | CP252 | CP256 | CP260 | CP262 | CP265

NS(=O)(=O)c1ccc(NC(=O)CCC(=O)O)cc1
inactive: ATS95 | C2A | CP185 | CP191 | CP192 | CP194 | CP201 | CP211 | CP215 | CP217 | CP237 | CP238 | CP247 | CP250 | CP252 | CP256 | CP260 | CP262 | CP265

O=C1c2cccc(O)c2C(=O)c2c(O)cccc21
inactive: ATS95 | C2A | CP185 | CP191 | CP192 | CP194 | CP201 | CP211 | CP215 | CP217 | CP237 | CP238 | CP247 | CP250 | CP252 | CP256 | CP260 | CP262 | CP265

Cc1ncc(CO)c(CN)c1O
inactive: ATS95 | C2A | CP185 | CP191 | CP192 | CP194 | CP201 | CP203 | CP211 | CP217 | CP237 | CP238 | CP247 | CP250 | CP252 | CP256 | CP260 | CP265

NC(N)=NCCN1CCCCCCC1
inactive: ATS95 | C2A | CP185 | CP191 | CP192 | CP194 | CP201 | CP203 | CP211 | CP217 | CP237 | CP238 | CP247 | CP250 | CP252 | CP256 | CP260 | CP262 | CP265

CCOC(=O)[C@H](CCc1ccccc1)N[C@@H](C)C(=O)N1CCC[C@H]1C(=O)O
inactive: ATS95 | C2A | CP185 | CP191 | CP192 | CP194 | CP201 | CP203 | CP211 | CP217 | CP237 | CP238 | CP247 | CP250 | CP252 | CP256 | CP260 | CP262 | CP265

Cc1ccccc1N=Nc1ccc(N=Nc2c(O)ccc3ccccc23)c(C)c1
inactive: ATS95 | C2A | CP185 | CP191 | CP192 | CP194 | CP201 | CP211 | CP215 | CP217 | CP237 | CP238 | CP247 | CP250 | CP252 | CP256 | CP260 | CP262 | CP265

C[C@@H]1CCC[C@H](C)N1
inactive: ATS95 | C2A | CP185 | CP191 | CP192 | CP194 | CP201 | CP211 | CP215 | CP217 | CP237 | CP238 | CP247 | CP250 | CP252 | CP256 | CP260 | CP262 | CP265

O=C(OOC(=O)c1ccccc1)c1ccccc1
inactive: ATS95 | C2A | CP185 | CP191 | CP192 | CP194 | CP201 | CP211 | CP215 | CP217 | CP237 | CP238 | CP247 | CP250 | CP252 | CP256 | CP260 | CP262 | CP265
